# Screens (PubChem)
# An excerpt weighted towards active compounds, which were near 12% of everything screened.
# G9a inh: qHTS Assay for Inhibitors of Histone Lysine Methyltransferase G9a | Histone-lysine N-methyltransferase EHMT2 (Homo sapiens), Q96KQ7 | G9a H3K9 monomethylation, AlphaScreen, 2 h | Potency, µM (series often up to 102 µM), without a hit: at the top dose activity, negative = inhibition, actives largely listed as inhibitors | 350,000 tested, 8.8% active; also: % is scaled to controls: 0 for no effect and ±100 for the full control effect; nearly all actives have a fitted effect of over 75% in size
#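 G9a (20 nM) was preincubated 15 min with compound, then reacted 2 h at room temperature with 500 nM biotin-H3K9 peptide and 20 µM SAM. Monomethyl-H3K9 detected by AlphaScreen using anti-H3K9me1 antibody.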
# L3MBTL1 inh: qHTS Assay for the Inhibitors of L3MBTL1; Lethal(3)malignant brain tumor-like protein 1 (Homo sapiens), Q9Y468; 230,000 tested, 0.66% active; AlphaScreen L3MBTL1–H3K9me1 peptide binding; Potency, µM (series often up to 57.1 µM), without a hit: at the highest dose activity, negative = inhibition, hits mostly inhibitors; also: % is scaled to controls: 0 for no effect and ±100 for the full control effect; nearly all actives have a fitted effect of over 60% in size
#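 L3MBTL1 (50 nM) pre-complexed 30 min with biotinylated H3(1-15)K9me1 peptide (75 nM), then compounds added for 30 min at room temperature; AlphaScreen streptavidin donor/nickel chelate acceptor beads (10 ug/mL final) read after 30 min dark incubation.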
# BAZ2B inh: qHTS Assay for Inhibitors of BAZ2B; AlphaScreen BAZ2B-H3K14Ac peptide displacement; Potency, µM (titrated, usually from 114 µM), inactives show at the highest dose activity change, negative = inhibition, most hits filed as inhibitors; 360,000 tested, 4.4% active; also: % is scaled to controls: 0 for no effect and ±100 for the full control effect; nearly all actives have a fitted effect of over 60% in size
#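 Protein-peptide AlphaScreen: BAZ2B 50 nM, b-H3K14Ac 50 nM, 1x PBS pH 7.4 + 0.01% Tween-20. Preincubation 30 min RT; cpd 30 min RT (top 110 uM); beads 20 min RT, light-protected.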
# HP1b chromo inh: HTS for Inhibitors of HP1-beta Chromodomain Interactions with Methylated Histone Tails; AlphaScreen HP1-beta / biotin-H3K9me3 peptide binding; Potency, µM (titrated, usually from 114 µM), for the others: top-dose activity change, negative = inhibition, most hits filed as inhibitors; 390,000 tested, 0.56% active; also: nearly all actives have a fitted effect of over 70% in size
#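 HP1-beta protein (50 nM final) preincubated 30 min at room temperature with biotinylated H3(1-18)K9me3 peptide (50 nM) in PBS pH 7.4, 0.01% Tween-20, then compound added for 30 min. AlphaScreen streptavidin donor/nickel chelate acceptor beads (10 ug/mL final), 30 min dark, luminescence read.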
# Sfp PPTase inh: qHTS Assay for Inhibitors of Bacillus subtilis Sfp phosphopantetheinyl transferase (PPTase). 4'-phosphopantetheinyl transferase ffp (Bacillus subtilis), Q9F4F7. Biochemical Sfp PPTase activity, qHTS. Potency, µM, without a hit: largest response in the series, negative = inhibition, actives largely listed as inhibitors. 310,000 tested, 3.5% active;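 also: the enzyme is Sfp with the accession as filed and its product quenches rhodamine fluorescence; 0% = enzyme reaction without inhibitor and -100% = no enzyme wells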
#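 Step 1, compound plus 15 nM Sfp-PPTase, 15 min, room temperature. Step 2, add rhodamine-CoA (5 uM) and BHQ-2-YbbR (12.5 uM). Step 3, read 525/598 nm fluorescence at 0 and 30 min.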
# JMJD2A Tudor inh: qHTS Assay for Inhibitors of JMJD2A-Tudor Domain; Lysine-specific demethylase 4A (Homo sapiens), O75164; AlphaScreen JMJD2A-Tudor / H3K4me3 peptide binding; Potency, µM (series often up to 114 µM), inactives show at the highest dose activity change, negative = inhibition, actives largely listed as inhibitors; 390,000 tested, 4.4% active; AID 504339, 2011; also: % is scaled to controls: 0 for no effect and ±100 for the full control effect; nearly all actives have a fitted effect of over 50% in size
# * marks the source's active call; other numbers are inactive results; ? = inconclusive; . = no result shown; [ ] = another dose, or the depositor's remark. Calls follow the shape of the dose curve; as a rule, active = well fitted curve in the direction sought with a large enough effect; inconclusive = small, poorly fitted or top-dose-only effect, or another doubt; inactive = no such curve, though single readings can be large; an effect the other way counts as inactive or inconclusive. Potency is read from the fitted curve at half-maximal effect.
SMILES,G9a inh,L3MBTL1 inh,BAZ2B inh,HP1b chromo inh,Sfp PPTase inh,JMJD2A Tudor inh
CCOC(=O)c1[nH]c2ccccc2c1NC(=O)c1ccc(C)c(C)c1,?,.,-1%,30%,.,-11%
CSc1ccc(NC(=O)c2cccnc2)cc1C#N,50µM*,2%,-15%,27%,16%,0%
O=C(COC(=O)/C=C/c1cccs1)Nc1nc(-c2cccc(Br)c2)cs1,18%[59 µM],.,-2%,35%,19%,-8%
Cn1nc(C(=O)Nc2cccc(S(=O)(=O)N3CCCCC3)c2)c2ccccc2c1=O,40µM*,-12%,-23%,11%,.,-17%
Cc1ccc(C)c(NC(=O)CCC(=O)N/N=C/c2ccc[nH]2)c1,.,-5%,-30%,22%,-17%,-24%
CCCS(=O)(=O)N1CCN(CCCc2ccccc2)CC1,10µM*,5%,79µM*,?,-11%,5.6µM*
CCn1c(C)nc2cc(C(=O)NNC(=S)Nc3ccc(F)cc3)ccc21,45µM*,-1%,0%,26%,15%,-6%
CCC(C(=O)Nc1nc(C)cs1)c1ccccc1 (stereo not drawn),11%[59 µM],0%,2%,-15%,17%,50µM*
Cc1ccc(S(=O)(=O)n2nc(-c3ccco3)nc2SCc2ccccc2)cc1,?,-3%,?,21%,-5%,-29%
COc1cccc(N2C(=O)[C@H]3C(C(=O)c4cnccn4)=NN[C@H]3C2=O)c1,?,.,50µM*,46%,79µM*,50µM*
COC(=O)c1ccc(N/C(C)=C/C(=O)c2ccc(C)o2)cc1,4%[12.7 µM],3%,-36%,-16%,10%,89µM*
Cc1cc(/C=N/NC(=O)c2c(Br)cnn2C)c(C)n1-c1cccc(Br)c1,?,?,28µM*,?,2%,?
O=C(c1ccc(S(=O)(=O)N2CCC(c3nc4ccccc4s3)CC2)cc1)N1CCOCC1,40µM*,-1%,5%,6%,?,-15%
Fc1ccc(N2CCN(c3nc(CN4CCOCC4)nc4scc(-c5ccccc5)c34)CC2)cc1,8.9µM*,16µM*,11µM*,?,-15%,45µM*
NS(=O)(=O)c1cccc(C(=O)NC2CCSc3ccccc32)c1 (stereo not drawn),?,.,-1%,24%,8%,-6%
O=C1C2C(c3ccccc3)CC=CC2C(c2ccc3ccccc3c2)N1Cc1ccccc1 (stereo not drawn),.,.,.,22%,-2%,-16%
CCc1ccc(S(=O)(=O)c2cn(C)c3cc(N4CCC(C)CC4)c(F)cc3c2=O)cc1,2%[59 µM],.,0%,25%,.,-2%
COc1ccc(CNC(=O)Nc2ccc3c(c2)N(C)C(=O)c2ccccc2S3)cc1,-32%[59 µM],.,-15%,21%,.,-25%
CCN(CC)CCSc1c(C(C)C)cnc2c1c(=O)n(C)c(=O)n2C,-44%[59 µM],.,-1%,32%[57 µM],.,5%
Cc1ccccc1C(=O)Oc1cc(-c2ccc3c(c2)OCO3)cc(=O)c2c(C)oc(C)c12,14µM*,.,?,1%,.,-34%
CCc1ccc(-c2[nH]nc3nc(-c4ccc(OC)cc4)cc(C(=O)NCCCOC)c23)cc1,-14%[59 µM],.,0%,-17%,.,-5%
COc1ccc(NC(=O)c2ccc3c(c2)c(C)c(C)n3Cc2ccc(F)cc2)c(OC)c1,?,.,-32%,18%,.,?
COc1cc(/C=C2\C(=O)N(c3ccc(NC(C)=O)cc3)N=C2c2ccccc2)ccc1O,45µM*,-3%,35µM*,?,11%,40µM*
CCc1ccc(/C=C2\SC(=S)N(CCCC(=O)Nc3ccc(C(=O)O)cc3)C2=O)cc1,-3%,.,35µM*,?,-23%,50µM*
COc1ccc(S(=O)(=O)N(Cc2ccc(OC)c(OC)c2)Cc2ccco2)cc1,50µM*,-1%,?,9%,17%,-12%
SMILES,G9a inh,L3MBTL1 inh,BAZ2B inh,HP1b chromo inh,Sfp PPTase inh,JMJD2A Tudor inh
CCOc1cc(/C=C2\SC(=O)N(c3ccc(O)cc3)C2=O)ccc1O,13%[12.7 µM],-13%,-11%,12%,-2%,-16%
COc1cc(Cl)c(NC(=O)CCc2nc3cccnc3n2-c2ccccc2)c(OC)c1,?,.,-33%,3%,.,-30%
C/C(=N\Nc1ccc(F)cc1)c1ccncc1,?,-8%,?,9%,-12%,-21%
CN1c2ccsc2/C(=N/Nc2ccccc2)CS1(=O)=O,25µM*,?,?,?,?,56µM*
CNCCc1cnc(CCC(c2ccccc2)c2ccccc2)[nH]1,10µM*,.,.,.,.,.
CC1=NN(c2ccc(C)cc2)C(=O)/C1=C\c1ccc(Br)s1,?,?,0%,?,-7%,-35%
COc1ccc(C(c2nnnn2Cc2ccccc2)N2CCN(c3nc4ccccc4s3)CC2)cc1 (stereo not drawn),?,-1%,-6%,2%,14%,-20%
C/C(CCc1ccccc1)=N\NC(=S)NCCc1ccccc1,?,.,40µM*,-22%,1%,?
CCc1cccc(C)c1NS(=O)(=O)Cc1ccccc1,79µM*,-4%,-3%,15%,11%,-7%
CCOc1cc(CNCc2ccccn2)cc(Cl)c1OCC,.,-9%,50µM*,19%,3%,56µM*
CCC(C)(C)NC(=O)C1CCN(S(=O)(=O)c2ccc3c(c2)CCCN3C(C)=O)CC1,-1%[59 µM],.,0%,10%[57 µM],.,-1%
CC(C)Cn1c(-c2csc3ccccc23)n[nH]c1=S,?,-3%,-9%,2%,-18%,79µM*
S=C(Nc1ccc(Oc2ccccc2)cc1)NC1CCCCC1,-4%[59 µM],-12%,-7%,16%,-5%,-16%
CC1CCN(c2nc(-c3ccccc3O)nc3ccccc23)CC1,5%[59 µM],6%,0%,67%,10%,22%
CCCNc1nc2ccccc2c(=O)[nH]1,8%,.,4%,2%,18%,-2%
